Screening results as filed in PubChem BioAssay.
CtBP-E1A blk: qHTS Assay for Inhibitors of the CtBP/E1A Interaction. activity change, % (test concentration not listed). AID 651724, 2012. 0.49% of 340,000 active. AlphaScreen GST-E1A/His-CtBP binding, 1536-well; stronger effect = lower value; in the data active means activity change below about -65%; inconclusive means mostly about -30% to -63%; further: on the % scale 0 is the no-effect control and ±100 the full control effect
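In 5 uL wells, 23 nL compound meets equimolar GST-E1A and His-CtBP (5X stock 125 nM each) for 2 h, 37 °C. Beads (5X, 50 ug/mL) then 1 h, 37 °C, dark.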
G9a inh: qHTS Assay for Inhibitors of Histone Lysine Methyltransferase G9a | Histone-lysine N-methyltransferase EHMT2 (Homo sapiens), Q96KQ7 | G9a H3K9 monomethylation, AlphaScreen, 2 h | Potency, µM (highest dose often 102 µM), for the others: top-dose activity, negative = inhibition, most hits filed as inhibitors | 8.8% of 350,000 active | AID 504332, 2011; further: potency means the concentration at half of the fitted maximal effect; on the % scale 0 is the no-effect control and ±100 the full control effect; nearly all actives have a fitted effect of over 75% in size
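G9a (20 nM) preincubated 15 min RT with compounds, then 500 nM biotinylated H3K9 peptide and 20 uM SAM added; 2 h RT reaction. Monomethyl-H3K9 product detected by AlphaScreen with anti-H3K9me1 antibody, streptavidin donor and anti-rabbit IgG acceptor beads.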
JMJD2A Tudor inh: qHTS Assay for Inhibitors of JMJD2A-Tudor Domain | Lysine-specific demethylase 4A (Homo sapiens), O75164 | AlphaScreen JMJD2A-Tudor / H3K4me3 peptide binding | Potency, µM (titrated, usually from 114 µM), without a hit: at the highest dose activity change, negative = inhibition, hits mostly inhibitors | 4.4% of 390,000 active; further: potency means the concentration at half of the fitted maximal effect; on the % scale 0 is the no-effect control and ±100 the full control effect; nearly all actives have a fitted effect of over 50% in size
Six1-Eya2 inh: qHTS Assay for Inhibitors of the Six1/Eya2 Interaction; activity change, % (test concentration not listed); AID 651725, 2012; 0.56% of 360,000 active; AlphaScreen GST-Six1/His-Eya2 binding, biochemical; stronger effect = lower value; Homeobox protein SIX1 (Homo sapiens) + Protein phosphatase EYA2 (Homo sapiens), …; in the data active means activity change below about -65%; inconclusive means mostly about -30% to -63%; further: on the % scale 0 is the no-effect control and ±100 the full control effect
Target sequence (O00167 whole entry, looked up): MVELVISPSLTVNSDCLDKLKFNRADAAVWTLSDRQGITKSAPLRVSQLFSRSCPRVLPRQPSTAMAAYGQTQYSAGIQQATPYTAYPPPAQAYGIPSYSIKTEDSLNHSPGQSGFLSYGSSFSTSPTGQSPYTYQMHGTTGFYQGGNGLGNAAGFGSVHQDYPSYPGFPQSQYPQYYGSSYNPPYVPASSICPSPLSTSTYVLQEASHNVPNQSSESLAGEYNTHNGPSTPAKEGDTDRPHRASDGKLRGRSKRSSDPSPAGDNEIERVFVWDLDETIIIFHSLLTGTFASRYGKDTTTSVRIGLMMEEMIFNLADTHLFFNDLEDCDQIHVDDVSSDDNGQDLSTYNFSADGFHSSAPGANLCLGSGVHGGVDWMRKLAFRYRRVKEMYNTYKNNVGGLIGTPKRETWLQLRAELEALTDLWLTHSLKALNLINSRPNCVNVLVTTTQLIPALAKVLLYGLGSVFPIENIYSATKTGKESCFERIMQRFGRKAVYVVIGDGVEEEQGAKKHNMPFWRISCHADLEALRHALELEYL
Target sequence (Q15475 whole entry, looked up): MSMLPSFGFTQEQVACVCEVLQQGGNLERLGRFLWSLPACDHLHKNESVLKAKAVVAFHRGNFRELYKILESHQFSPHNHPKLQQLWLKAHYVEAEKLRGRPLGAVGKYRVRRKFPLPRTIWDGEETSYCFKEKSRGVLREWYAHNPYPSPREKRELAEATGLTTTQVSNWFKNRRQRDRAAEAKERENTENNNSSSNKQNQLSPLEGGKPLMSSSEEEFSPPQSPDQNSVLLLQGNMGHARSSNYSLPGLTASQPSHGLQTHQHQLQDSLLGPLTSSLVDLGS
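Compounds are tested against tagged Six1 and Eya2 proteins bridged by glutathione donor and nickel acceptor beads; after a one-hour incubation at 37 °C without light, AlphaScreen emission is recorded.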
BAZ2B block: qHTS Assay for Inhibitors of BAZ2B | 4.4% of 360,000 active | Potency, µM (series often up to 114 µM), inactives show at the top dose activity change, negative = inhibition, actives largely listed as inhibitors | AlphaScreen BAZ2B-H3K14Ac peptide displacement; further: potency means the concentration at half of the fitted maximal effect; on the % scale 0 is the no-effect control and ±100 the full control effect; nearly all actives have a fitted effect of over 60% in size
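Multi-concentration screen (max 110 uM) measuring displacement of acetylated histone H3 peptide from BAZ2B by AlphaScreen, using 50 nM protein, 50 nM peptide and 10 ug/mL streptavidin donor plus Ni-chelate acceptor beads.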
HP1b chromo inh: HTS for Inhibitors of HP1-beta Chromodomain Interactions with Methylated Histone Tails. Chromobox protein homolog 1 (Homo sapiens), P83916. AlphaScreen HP1-beta / biotin-H3K9me3 peptide binding. Potency, µM (highest dose often 114 µM), for inactives: at the top dose activity change, negative = inhibition, hits mostly inhibitors. 0.56% of 390,000 active. AID 540317, 2011; further: potency means the concentration at half of the fitted maximal effect; nearly all actives have a fitted effect of over 70% in size
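Compound inhibition of the preformed complex between 50 nM HP1-beta and 50 nM biotinylated H3K9me3 peptide was read by AlphaScreen. Buffer was PBS pH 7.4 with 0.01% Tween-20. Incubations ran 30 min at room temperature, with 10 ug/mL donor/acceptor beads.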
* hit, by the source's call; ? = inconclusive; . = not tested or not shown; ! = not active in a repeat; [ ] = dose if it differs, or a comment. This is a sample that favours compounds with a hit; in the whole collection about 10% have one here. Unless noted, the call rests on the fitted dose curve; in most records, active means well fitted inhibition curve with a large enough effect; inconclusive means small, poorly fitted or top-dose-only effect; inactive means no such curve, though single readings can be large or run the other way.

SMILES | CtBP-E1A blk | G9a inh | JMJD2A Tudor inh | Six1-Eya2 inh | BAZ2B block | HP1b chromo inh
C=CCO[C@@H](Cn1ccnc1)c1ccc(Cl)cc1Cl | . | -4%[21.5 µM] | . | . | . | .
CCN(CC)c1ccc(N=Cc2c(O)n(CCc3ccc(OC)c(OC)c3)c(=O)[nH]c2=O)cc1 | 0 | 7.1µM* | -29% | -1 | -3% | 4%
Cc1cc(C)cc(N2C(=O)NC(=O)/C(=C/c3cccn3-c3ccc(Cl)cc3)C2=O)c1 | 4 | 32µM* | -3% | -5 | -10% | 41%
N#CC(C#N)=Cc1cccnc1 | -6 | . | -4%[57.1 µM] | -1 | -1% | -24%
NC(N)=NCCC[C@@H](N)C(=O)O | . | 35%[59 µM] | . | . | . | .
COc1cccc(CC(=O)N2CCN(Cc3cccc(Cl)c3)CC2)c1 | -4 | -17% | -16% | -9 | -14% | 16%
CC(Nc1cc(C)cc(C)c1)=[N+](C)CCNS(=O)(=O)c1ccc(Cl)cc1 | -16 | 8.9µM* | ? | -2 | -12% | 18%
Cn1c(O)c(C2=NNC(c3ccc(Cl)cc3)C2)c(=O)n(C)c1=O (centres undefined) | -1 | . | -3% | -6 | 45µM* | 30%
COc1ccc2o/c(=N\O)c(C(=O)Nc3ccc(C)cc3)cc2c1 | . | 50µM* | -22% | 1 | -4% | 22%
COc1cc(C(=S)N2CCOCC2)cc(OC)c1OC(=O)Cc1ccccc1 | -20 | 45µM* | -23% | -7 | 1% | -21%
C[C@H](N)Cc1cnc[nH]1 | . | -39%[59 µM] | . | . | . | .
COc1ccc([C@H]2CC(=O)C=C(c3ccc4c5c(cccc35)CC4)C2)cc1 | -10 | -3%[2.33 µM] | -6% | -13 | -3% | 59%
C[C@]12CC[C@@H]3c4ccc(O)cc4CC[C@H]3[C@@H]1C[C@@H](O)[C@@H]2O[C@@H]1O[C@H](C(=O)O)[C@@H](O)[C@H](O)[C@H]1O | 1 | ? | -10% | 0 | -18% | 64%
Cc1ccc(/C=C2/C(=O)NC(=O)N(CCc3ccc(F)cc3)C2=O)o1 | 6 | 34%[0.501 µM] | -23% | -5 | -30% | 23%
Cc1[nH]nc2ccc(-c3cncc(OC[C@@H](N)Cc4c[nH]c5ccccc45)c3)cc12 | ? | . | 35µM* | -26 | . | -36%
c1ccc(CN2CCN(Cc3ccc4ccccc4c3)CC2)cc1 | -9 | 1.4µM* | 0.79µM* | ? | 28µM* | ?
Fc1ccc(CCNCc2ccccc2Cl)cc1 | 11 | 2%[12.7 µM] | 3% | 9 | 4% | 40%
S=c1[nH]nc(-c2ccc3ccccc3n2)n1-c1ccc2c(c1)OCCO2 | -14 | . | 45µM* | -9 | ? | 8%
O=C1NC(=O)N(c2ccc3c(c2)OCO3)C(=O)/C1=C\c1ccc(-c2ccccc2C(=O)O)o1 | -1 | 10µM* | 32µM* | -10 | 79µM* | ?
COc1cc(OC)c(OC)cc1/C=C1/C(=O)NC(=O)N(Cc2ccccc2)C1=O | 0 | 50µM* | -19% | -5 | -18% | 22%
C=C(C)CSc1nnc([C@@H](N)Cc2c[nH]c3ccccc23)o1 | 2 | . | -33% | -2 | -28% | 41%
CCCC(=O)OC(C(Cl)(Cl)Cl)P(=O)(OC)OC (centres undefined) | . | -17%[59 µM] | . | . | . | .
Cc1ccc(OCCn2cccc2/C=C2/C(=O)NC(=O)N(Cc3ccco3)C2=O)cc1 | 8 | 50µM* | -30% | ? | -35% | 4%
Cc1cccc(N2C(=O)NC(=O)/C(=C/c3ccc(-c4ccc(C(=O)O)c(Cl)c4)o3)C2=O)c1 | . | 10µM* | . | . | -14% | .
O=C(c1ccc(F)cc1)N1CCC(N2CCCCCC2)CC1 | 31 | 18µM* | ? | 21 | 50µM* | ?
SMILES | CtBP-E1A blk | G9a inh | JMJD2A Tudor inh | Six1-Eya2 inh | BAZ2B block | HP1b chromo inh
C[N+]1(C)CCc2cc3c(cc2[C@H]1[C@@H]1OC(=O)c2c1ccc1c2OCO1)OCO3 | 2 | 22µM*! | 25µM*! | 0 | ? | 50%
Cc1cc(=O)oc2cc(OCC(=O)N3CCN(Cc4ccccc4)CC3)ccc12 | -1 | . | -3% | -6 | . | 3%
O=C(CCCCCn1c(=S)[nH]c2ccccc2c1=O)N1CCC2(CC1)OCCO2 | 3 | 50µM* | -23% | 0 | -7% | 40%
CCCCCP(=O)(O)c1ccccc1 | 1 | -1%[59 µM] | -13% | 9 | . | 20%
CN[C@@H]1C[C@@]2(C)O[C@@H]([C@@H]1OC)n1c3ccccc3c3c4c(c5c6ccccc6n2c5c31)C(=O)NC4 | . | -5%[59 µM] | . | . | . | .
COc1ccc(OC)c(C2=NOC(C(=O)N3CCC4(CC3)OCCO4)C2)c1 (centres undefined) | 2 | -2%[12.7 µM] | 25µM* | 2 | 7% | -1%
CN1C(=O)/C(=C\N2CCc3ccccc32)C(=O)NC1=S | -12 | ? | ? | -24 | -8% | -2%
CCCC1(CCC)C(=O)NC(=NCc2ccccc2)NC1=O | 4 | 45µM* | -10% | 5 | 3% | 1%
CCc1ccc(CNC(=O)C2CCN(C(=O)c3ccc(-n4c(C)cc5ccccc54)s3)CC2)cc1 | . | -29%[59 µM] | -28% | . | ? | 23%
Cc1ccc(S(=O)(=O)N2CCCCC2)cc1NC(=O)CN1CC=C(c2ccccc2)CC1 | -4 | -11%[59 µM] | -31% | -11 | -5% | 4%
CCN(CC)c1ccc(NC(=O)c2cccc(C)c2)cc1S(=O)(=O)Nc1ccccc1OC | -10 | 3.5µM* | ? | 0 | -37% | ?
COc1ccc(CN2CCN(Cc3ccccc3)CC2)c(OC)c1 | -24 | 14%[59 µM] | ? | -11 | ? | 1%
O=c1[nH]c(=O)n(Cc2ccco2)c(O)c1/C=N/N1CCCCC1 | 12 | 20µM* | -21% | 3 | -34% | 2%
S=C=Nc1cccc(C2(N3CCCCC3)CCCCC2)c1 | -7 | 14µM* | -17% | -4 | -2% | -18%
CN(C)/C=C1/C(=O)NC(=O)N(CCNc2ncc(C(F)(F)F)cc2Cl)C1=O | 1 | 45µM* | -28% | 8 | ? | -10%
Cc1ccc(NC(=O)c2cc(-c3ccccc3)n(CCCN3CCOCC3)c2C)cc1 | -5 | ? | -33% | 7 | ? | ?
COC(=O)c1ccc(N=C(c2ccccc2)c2c(O)n(C)c(=O)n(C)c2=O)cc1 | -17 | ? | -5% | -4 | -18% | 52%
COc1cc2c(ccc3c4cc(OC)c(OC)cc4c[n+](C)c23)cc1O | 4 | . | -26% | ? | . | 20%
CCCCC/C=C\C/C=C\C/C=C\C/C=C\CCCC(=O)O | . | 16µM*! | . | . | -7% | .
